High-throughput results: PubChem BioAssay, Sanford-Burnham Center for Chemical Genomics
Shown are actives, neighbours in structure and some others; about 31% of the full set was active somewhere.
CYP2C9 activ – increases human cytochrome P450 2C9 activity; P11712; recombinant CYP2C9, luciferin-H conversion, luminescence; hits give high values; factor 1 = untreated enzyme, 0 = blocked; activation factor at 5 µM; hit rate 1.4% among 96,000; AID 1024;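 active = activation factor of 2 or more for CYP2C9 at a 5 µM dose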
Target sequence (P11712 whole entry, looked up): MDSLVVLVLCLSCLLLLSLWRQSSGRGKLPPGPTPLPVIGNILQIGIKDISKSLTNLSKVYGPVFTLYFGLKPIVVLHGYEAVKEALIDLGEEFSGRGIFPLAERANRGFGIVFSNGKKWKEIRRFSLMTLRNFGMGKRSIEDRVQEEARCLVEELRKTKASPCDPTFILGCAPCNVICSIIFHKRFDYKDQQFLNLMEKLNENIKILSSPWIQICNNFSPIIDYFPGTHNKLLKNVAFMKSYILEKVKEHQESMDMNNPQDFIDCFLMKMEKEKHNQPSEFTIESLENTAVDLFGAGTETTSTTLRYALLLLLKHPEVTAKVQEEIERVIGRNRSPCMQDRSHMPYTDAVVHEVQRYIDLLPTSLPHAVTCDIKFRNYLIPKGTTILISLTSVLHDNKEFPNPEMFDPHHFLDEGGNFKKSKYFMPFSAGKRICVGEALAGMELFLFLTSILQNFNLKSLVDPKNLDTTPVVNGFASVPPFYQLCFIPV
PLAP act – human PLAP activation | P05187 | purified PLAP enzyme, luminescent substrate read-out; hits give high values | activation fold at 20 µM | hit rate 1.2% among 96,000 | AID 696; in the data active = activation fold above about 2
CYP2C19 activ – increases human CYP2C19 enzyme activity; recombinant CYP2C19, luciferin-H EGE luminescence; hits give high values; 0 = fully inhibited enzyme, 1 = untreated enzyme; activation factor at 5 µM; 96,000 tested, under 10 active; AID 1025;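 active = activation factor of at least 2 at 5 µM in the primary screen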
CYP2C9 inhib – blocks human cytochrome P450 2C9; P11712; CYP2C9 Supersomes, luciferin-H conversion, luminescence; inhibition, % at 5 µM; hit rate 20% among 96,000;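 active = blocking of liver enzyme CYP2C9 beyond about 50% at 5 µM, limit read from the data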
CYP2C19 inh – inhibitors of human CYP2C19 | hit rate 21% among 96,000 | P33261 | AID 778 | CYP2C19 Supersomes, luciferin-H EGE luminescence, 30 min | inhibition, % at 5 µM;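 active = CYP2C19 inhibition above a set limit at 5 µM in the primary screen, cut at about 50% in these data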
Hits are given with their value; 0 = inactive; - = no result given.

SMILES | CYP2C9 activ | PLAP act | CYP2C19 activ | CYP2C9 inhib | CYP2C19 inh
CCc1ccc(C(=O)N2CCC(c3nc4ccccc4s3)CC2)cc1 | 0 | 0 | 0 | 76 | 0
Cc1csc(SCC(=O)NC(=O)NCc2ccccc2)n1 | 0 | 0 | 0 | 0 | 0
O=C(NCc1cccs1)C(Cc1ccccc1)n1cccc1 (centres undefined) | 0 | 0 | 0 | 57 | 64
COc1ccc(CNC(=O)C(c2ccncc2)N(C(=O)Cc2cccs2)c2ccccc2C)cc1 (centres undefined) | 0 | 0 | 0 | 0 | 54
O=C(Nc1c(Cl)cc(Cl)cc1-c1nc2ccccc2s1)c1ccc(Br)o1 | 0 | 0 | 0 | 55 | 0
COC(=O)c1cc(COc2ccc3c4c(c(=O)oc3c2)CCC4)c(C)o1 | 0 | 0 | 0 | 0 | 0
CC(C)CCNC(=O)NC(=O)COC(=O)c1cc(S(=O)(=O)N2CCOCC2)ccc1N1CCCCC1 | 0 | 0 | 0 | 0 | 0
Cc1ccc(C(=O)ONc2ccc(N=NC(=O)c3ccccc3O)cc2)cc1 | 0 | 0 | 0 | 92 | 100
Cc1ccc(-c2nc(NCCN3CCOCC3)c3ccccc3n2)cc1 | 0 | 0 | 0 | 72 | 59
CNC(=O)c1nc(C)n(-c2cc(Cl)cc(Cl)c2)n1 | 0 | 0 | 0 | 0 | 0
Cc1nn(C(C)(C)C)c(OC(=O)c2ccc3c(c2)OCO3)c1S(=O)(=O)c1ccccc1 | 0 | 0 | 0 | 83 | 62
CC(C)OC(=O)C1CC=CCC1C(=O)Nc1ccc(Cl)cc1 (centres undefined) | 0 | 0 | 0 | 52.5 | 91.3
COC(=O)c1[nH]c2c(c1C)C(=O)CC(c1cccs1)C2 (centres undefined) | 0 | 0 | 0 | 0 | 0
O=C(COc1cccc2ccccc12)NNC(=O)C1CCCO1 (centres undefined) | 0 | 2.2 | 0 | 0 | 0
Cc1onc(-c2ccccc2Cl)c1C(=O)Nc1ccccc1C(=O)NC(C)C | 0 | 0 | 0 | 79 | 0
Cc1ccc2c(c1)c1c3n2CCCN(Cc2ccccc2)C3CCC1 (centres undefined) | 0 | 0 | 0 | 0 | 61
COc1ccc(NC(=O)NCc2ccncc2)c(OC)c1 | 0 | 0 | 0 | 0 | 0
Cc1ccc(-c2c(=O)n(OCc3ccccn3)c3ccccc3[n+]2[O-])cc1 | 0 | 0 | 0 | 0 | 0
COc1cccc(NC(=O)N[C@@H](Cc2ccccc2)C(=O)O)c1 | 0 | 0 | 0 | 0 | 0
CC(=O)N(C)c1ccc(NS(=O)(=O)Cc2ccccc2)cc1 | 0 | 0 | 0 | 0 | 0
Cc1ccc(-n2nc(C)cc2NC(=O)c2ccc(C)s2)cc1 | 0 | 0 | 0 | 0 | 76
O=C(O)c1cc(S(=O)(=O)N2CCCCCC2)ccc1Cl | 0 | 0 | 0 | 0 | 0
Clc1ccccc1OCCCCN1CCCC1 | 0 | 0 | 0 | 0 | 0
O=C(OCCN1CCCCC1)c1ccccc1Cl | 0 | 0 | 0 | 0 | 60
COc1cc2[nH]c(=O)n(CCCCCC(=O)NCCc3c[nH]c4ccccc34)c(=O)c2cc1OC | 0 | 0 | 0 | 67 | 64
SMILES | CYP2C9 activ | PLAP act | CYP2C19 activ | CYP2C9 inhib | CYP2C19 inh
CCOc1ccc(Br)cc1S(=O)(=O)N1CC(C)OC(C)C1 (centres undefined) | 0 | 0 | 0 | 0 | 88
COc1ccc(/C=N/NC(=O)CCCOc2ccc(Cl)cc2Cl)cc1[N+](=O)[O-] | 0 | 0 | 0 | 70 | 86
CCOc1ccccc1N1CCN(Cc2ccco2)CC1 | 0 | 0 | 0 | 0 | 51
c1ccc(C(c2nnnn2C2CCCC2)N2CCCCCC2)nc1 (centres undefined) | 0 | 0 | 0 | 0 | 51.9
CS(=O)(=O)N(CC(=O)N1CCN(c2ccc(F)cc2)CC1)c1cccc(Cl)c1 | 2.4 | 0 | 0 | 0 | 0
CCOc1cc(CNc2cccc3ccccc23)cc(Br)c1OCC(=O)NC(C)(C)C | 0 | 0 | 0 | 70 | 65
CC(C)(C)OC(=O)N1CCOCCOCCN(C(=O)OC(C)(C)C)CCOCCOCC1 | 0 | 0 | 0 | 0 | 0
COCCN(C(=O)Cc1cccs1)C(C(=O)NCc1ccc(OC)cc1)c1ccc(OC)cc1 (centres undefined) | 0 | 0 | 0 | 65 | 0
CCN1CCN(C(CNC(=O)c2ccc3c(c2)OCO3)c2cccnc2)CC1 (centres undefined) | 0 | 0 | 0 | 0 | 0
COc1ccc(Cn2c(=O)[nH]c3cc(C(=O)N4CCN(Cc5ccccc5)CC4)ccc3c2=O)cc1 | 0 | 0 | 0 | 75 | 64
COC(=O)CSc1nnc(CNS(=O)(=O)c2ccc(Cl)cc2)n1C | 0 | 0 | 0 | 0 | 0
COC(=O)c1ccc(CN(C)S(=O)(=O)c2ccc(C)cc2)o1 | 0 | 0 | 0 | 58 | 91
COc1ccc2nc(Nc3ccc4c(c3)OCO4)sc2c1 | 0 | 0 | 0 | 0 | 65
CCOCc1nnc(NC(=O)CSc2ccccc2)s1 | 0 | 0 | 0 | 51 | 0
CC1=CC(=O)C(C(C)C)=C/C1=N/OC(=O)c1cccc([N+](=O)[O-])c1 | 0 | 0 | 0 | 53 | 0
N#Cc1cc2sc3nnc(-c4ccncc4)n3c2cc1C#N | 0 | 0 | 0 | 65.1 | 92.4
O=C(Cn1nc(C(F)F)cc1C(F)F)NNC(=S)Nc1ccc(F)cc1 | 0 | 2.4 | 0 | 0 | 0
CCN1C(=O)c2cccc3c(S(=O)(=O)Nc4ncccc4C)ccc1c23 | 0 | 0 | 0 | 55.5 | 0
COC(=O)c1ccc(NC(=O)Cc2ccc(C)cc2)cc1 | 0 | 0 | 0 | 0 | 0
O=C(CCN1C(=O)c2ccccc2C1=O)NCc1ccco1 | 0 | 0 | 0 | 0 | 0
O=C(NCCCN1CCCC1=O)Nc1ccc(F)c(Cl)c1 | 0 | 0 | 0 | 0 | 0
CC1=C(C(=O)OC(C)C)C(c2cccs2)N2C(=O)C(C)SC2=N1 (centres undefined) | 0 | 0 | 0 | 0 | 64.6
O=C(c1cc(-c2ccco2)on1)N1CCN(c2ccccc2)CC1 | 0 | 0 | 0 | 87 | 84
CCN1C(=O)c2cccc3c(S(=O)(=O)Nc4ccccn4)ccc1c23 | 0 | 0 | 0 | 64.9 | 0
COc1cc(OC)c(N2CC34C=CC(O3)C(C(=O)O)C4C2=O)cc1Cl (centres undefined) | 0 | 0 | 0 | 0 | 0
SMILES | CYP2C9 activ | PLAP act | CYP2C19 activ | CYP2C9 inhib | CYP2C19 inh
Cc1ccc(NS(=O)(=O)c2ccc(NC(=O)C3CCCO3)cc2)cc1 (centres undefined) | 0 | 0 | 0 | 85.1 | 91.3
COc1ccc(CC(=O)Nc2c3c(nn2-c2cccc(C)c2C)CS(=O)C3)cc1 (centres undefined) | 0 | 0 | 0 | 0 | 94
CC1CC(C)CN(C(=O)Cn2c(=O)n(CCCCC(=O)NC3CCCC3)c(=O)c3ccccc32)C1 (centres undefined) | 0 | 0 | 0 | 74 | 0
Cc1c(C(=O)NCc2cccnc2)oc2ccc(S(=O)(=O)N3CCCC(C)C3)cc12 (centres undefined) | 0 | 0 | 0 | 0 | 0
CCCC(=O)OCC(=O)Nc1cc(C(C)(C)C)nn1-c1ccccc1 | 0 | 0 | 0 | 0 | 0
CCOC(=O)c1cnc(SCc2nc(N)nc(Nc3ccccc3)n2)nc1N | 0 | 0 | 0 | 84.0 | 65.6
CCCCOC(=O)CSc1nnc(N)s1 | 0 | 0 | 0 | 0 | 52
O=C(CCc1ccc(S(=O)(=O)N2CCOCC2)cc1)Nc1nccs1 | 0 | 0 | 0 | 0 | 0
CC1(C)CC(NC(=O)CCC2CCCC2)CC(C)(C)N1 | 0 | 0 | 0 | 0 | 0
Oc1c(CN2CCCCC2)cc(Br)c2cccnc12 | 0 | 0 | 0 | 0 | 0
O=C(CSCc1ccccc1)N1CCN(c2cccc(C(F)(F)F)c2)CC1 | 0 | 0 | 0 | 93 | 86
O=C(CNS(=O)(=O)c1ccccc1Br)OCC(=O)N1CCc2ccccc21 | 0 | 0 | 0 | 0 | 0
